Measured values as given in PubChem BioAssay (Tox21).
Where “and” joins values, the source holds several entries; their conditions need not be identical. Equal values may be shown once. Records with an inconclusive call do not appear. Entries that show only a call come without a potency. A number with no mark means an inactive call. Calls of active or inactive are those of the source. Unless noted, calls follow the shape of the dose curve; as a rule, active = well fitted curve in the direction sought with a large enough effect in the repeat runs; inconclusive = weak or mixed curves; inactive = no such curve, though single readings can be large; an effect the other way counts as inactive or inconclusive.

Legend:
[1] = qHTS assay to identify small molecule agonists of the RXR signaling pathway - cell viability counter screen (AID 1159529); also: nearly all actives have a fitted effect of over 50% in size; also: potency is read from the fitted curve at half-maximal effect;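 as to activity change, negative = cytotoxicity: HEK 293T cells carrying an RXR-alpha UAS beta-lactamase reporter; series mostly up to about 77 µM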
Method in brief: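 Tox21 10K compounds were tested for cytotoxicity against GeneBLAzer RXR-alpha HEK 293T cells grown in 2% charcoal-stripped FBS. Exposure lasted 16 hr at 37 C, 5% CO2; viability read by CellTiter-Glo luminescence.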

[2] = qHTS assay to identify small molecule antagonists of the retinoid acid receptor (RAR) signaling pathway - cell viability counter screen (AID 1159551); also: nearly all actives have a fitted effect of over 35% in size; also: potency is read from the fitted curve at half-maximal effect
Method in brief: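 ATP-based viability, C3RL4 cells, 6 h at 37 C with 1 uM final retinol co-added after compound; luminescence read 30 min post CellTiter-Glo, RT.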

[3] = qHTS assay to identify small molecule antagonists of the retinoic acid receptor (RAR) signaling pathway (AID 1159552; also: nearly all actives have a fitted effect of over 50% in size; also: potency is read from the fitted curve at half-maximal effect)
Method in brief: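 Overnight-plated C3RL4 reporter cells get compound, then retinol to 1 uM final; plates sit 6 hr at 37 C, 5% CO2. A luciferase reagent is added and light output recorded after 30 min at room temperature.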

[4] = qHTS assay to identify small molecule antagonists of the estrogen related receptor (ERR) signaling pathway from Tox21 library - cell viability counter screen (AID 1224834); also: nearly all actives have a fitted effect of over 30% in size; also: potency is read from the fitted curve at half-maximal effect
Method in brief: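 Compounds in DMSO were pinned onto ERR cells that had been incubated for 6 h, and the plates were held at 37 C for 17.5 h. CellTiter-Fluor reagent was then added and fluorescence was measured after 30 min.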

[5] = molecular target: Luciferin 4-monooxygenase (Photinus pyralis) (UniProt P08659); experiment: qHTS assay to identify small molecule inhibitors of firefly luciferase (AID 1224835); also: nearly all actives have a fitted effect of over 25% in size; also: potency is read from the fitted curve at half-maximal effect; as to activity change, negative = inhibition: series mostly up to about 120 µM
Sequence of Luciferin 4-monooxygenase (Photinus pyralis) (P08659 whole entry, looked up): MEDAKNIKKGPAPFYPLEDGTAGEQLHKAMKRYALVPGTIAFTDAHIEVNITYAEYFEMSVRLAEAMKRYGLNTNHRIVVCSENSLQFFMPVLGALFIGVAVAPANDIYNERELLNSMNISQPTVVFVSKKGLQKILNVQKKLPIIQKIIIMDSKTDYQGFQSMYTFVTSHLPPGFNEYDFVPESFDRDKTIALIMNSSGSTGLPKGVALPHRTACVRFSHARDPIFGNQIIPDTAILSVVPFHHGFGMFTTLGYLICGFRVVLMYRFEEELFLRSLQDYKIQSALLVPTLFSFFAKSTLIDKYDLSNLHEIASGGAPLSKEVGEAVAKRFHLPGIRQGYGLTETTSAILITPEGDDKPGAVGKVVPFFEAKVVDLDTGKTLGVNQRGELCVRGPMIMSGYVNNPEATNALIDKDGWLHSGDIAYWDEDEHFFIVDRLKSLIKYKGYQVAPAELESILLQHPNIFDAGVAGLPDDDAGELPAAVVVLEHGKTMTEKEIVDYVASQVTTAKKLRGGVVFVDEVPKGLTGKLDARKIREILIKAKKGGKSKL
Method in brief: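 Quantitative HTS format; KM concentrations of both substrates. Purified P. pyralis FLuc activity quantified from luminescence images.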

[6] = qHTS assay to identify small molecule agonists of the constitutive androstane receptor (CAR) signaling pathway - cell viability counter screen (AID 1224836); also: nearly all actives have a fitted effect of over 45% in size; also: potency is read from the fitted curve at half-maximal effect; as to viability change, negative = cytotoxic: series mostly up to about 92 µM
Method in brief: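 Fluorescence from CellTiter-Fluor indicates live cells after 23 h exposure. The human hepatoma line expresses hCAR and a CYP2B6-2.2kb reporter. Incubation medium contains 0.75 uM PK11195 (final).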

[7] = qHTS assay to identify small molecule antagonists of the constitutive androstane receptor (CAR) signaling pathway - cell viability counter screen (AID 1224837); also: nearly all actives have a fitted effect of over 45% in size; also: potency is read from the fitted curve at half-maximal effect; as to activity change, negative = cytotoxicity: series mostly up to about 92 µM
Method in brief: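 Cells are seeded, rested 4 hr at 37 C/5% CO2, dosed with compound (15-point series) and 50 nM CITCO, incubated a further 23 hr, and then CellTiter-Fluor reagent is added before fluorescence is read. The line is HepG2 with stable hCAR and CYP2B6-2.2kb.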

[8] = qHTS assay to identify small molecule antagonists of the estrogen related receptor signaling pathway with the pleiotropic PPARgamma coactivator (PGC) from Tox21 10K library - cell viability counter screen (AID 1224840; active = well fitted cell-killing curve with a large enough effect in the repeat runs, not every such curve was filed as active; also: nearly all actives have a fitted effect of over 40% in size; also: potency is read from the fitted curve at half-maximal effect)
Method in brief: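 Cell viability is measured by CellTiter-Fluor fluorescence in PGC/ERR cells that receive compounds after a 6-hour attachment period and are then incubated 17.5 hours at 37 C.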

[9] = molecular target: Thyrotropin receptor (Homo sapiens) (UniProt P16473); experiment: qHTS assay to identify small molecule agonists of the thyroid stimulating hormone receptor (TSHR) signaling pathway (AID 1224843; calls by dose curve; also: nearly all actives have a fitted effect of over 45% in size)
Sequence of Thyrotropin receptor (Homo sapiens) (P16473 whole entry, looked up): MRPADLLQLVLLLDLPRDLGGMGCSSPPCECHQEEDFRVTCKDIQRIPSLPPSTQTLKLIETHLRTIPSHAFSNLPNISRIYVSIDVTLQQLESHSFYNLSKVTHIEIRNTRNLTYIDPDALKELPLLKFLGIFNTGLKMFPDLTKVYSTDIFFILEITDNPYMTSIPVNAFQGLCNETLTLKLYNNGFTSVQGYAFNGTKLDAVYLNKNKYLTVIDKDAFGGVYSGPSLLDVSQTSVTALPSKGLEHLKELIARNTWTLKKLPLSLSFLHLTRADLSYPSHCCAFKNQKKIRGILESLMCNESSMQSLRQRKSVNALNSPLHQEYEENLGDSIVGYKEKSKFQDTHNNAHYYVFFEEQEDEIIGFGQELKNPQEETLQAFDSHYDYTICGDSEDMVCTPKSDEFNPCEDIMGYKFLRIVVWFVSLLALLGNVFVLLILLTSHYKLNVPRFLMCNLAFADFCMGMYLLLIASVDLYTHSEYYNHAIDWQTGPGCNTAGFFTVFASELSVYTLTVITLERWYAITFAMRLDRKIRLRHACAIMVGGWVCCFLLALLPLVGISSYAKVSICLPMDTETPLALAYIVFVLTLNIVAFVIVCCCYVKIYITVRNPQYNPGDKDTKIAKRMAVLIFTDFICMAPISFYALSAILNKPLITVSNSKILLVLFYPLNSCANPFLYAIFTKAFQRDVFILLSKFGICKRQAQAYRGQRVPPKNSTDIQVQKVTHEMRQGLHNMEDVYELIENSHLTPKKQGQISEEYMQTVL
Method in brief: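 Using 15 concentrations per compound in triplicate, cAMP production was monitored in TSHR-HEK293 cells after 30 min compound incubation at RT; HTRF reagents followed, with fluorescence intensity recorded after 1 h.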

[10] = molecular target: Nuclear receptor subfamily 1 group I member 3 (Homo sapiens) (UniProt Q14994); experiment: qHTS assay to identify small molecule antagonists of the constitutive androstane receptor (CAR) signaling pathway (AID 1224838);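 also: HepG2 cells stably expressing hCAR with CYP2B6 luciferase reporter stimulated by CITCO; nearly all actives have a fitted effect of over 40% in size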; also: potency is read from the fitted curve at half-maximal effect
Sequence of Nuclear receptor subfamily 1 group I member 3 (Homo sapiens) (Q14994 whole entry, looked up): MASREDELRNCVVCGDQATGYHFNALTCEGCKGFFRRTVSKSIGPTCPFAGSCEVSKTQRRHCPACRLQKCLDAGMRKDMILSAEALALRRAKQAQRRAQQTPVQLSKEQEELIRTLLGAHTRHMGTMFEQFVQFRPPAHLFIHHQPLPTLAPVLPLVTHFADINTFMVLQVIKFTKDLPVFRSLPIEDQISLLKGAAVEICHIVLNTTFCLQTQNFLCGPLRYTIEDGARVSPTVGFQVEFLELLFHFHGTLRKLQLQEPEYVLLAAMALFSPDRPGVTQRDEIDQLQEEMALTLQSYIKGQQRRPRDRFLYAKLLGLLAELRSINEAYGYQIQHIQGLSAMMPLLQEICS
Method in brief: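 Luminescence from a CYP2B6-2.2kb promoter reporter in hCAR-expressing HepG2 cells reflects CAR signaling. Cells received compounds at 15 concentrations and 50 nM CITCO (final), then incubated 24 h at 37 C/5% CO2.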

[11] = molecular target: Nuclear receptor subfamily 1 group I member 3 (Homo sapiens) (UniProt Q14994); experiment: qHTS assay to identify small molecule agonists of the constitutive androstane receptor (CAR) signaling pathway (AID 1224839); also: nearly all actives have a fitted effect of over 15% in size; also: potency is read from the fitted curve at half-maximal effect;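 as to activation: HepG2 cells stably carrying human CAR and a CYP2B6 luciferase reporter; series mostly up to about 92 µM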
Method in brief: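 Stable hCAR/CYP2B6-2.2kb HepG2 line in DMEM with 10% FBS; compounds (15 concentrations) and 0.75 uM PK11195 final, 24 h at 37 C/5% CO2, then ONE-Glo luminescence after 30 min.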

[12] = qHTS assay to identify small molecule agonists of the retinoic acid receptor (RAR) signaling pathway (AID 1159553)
Method in brief: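 Quantitative high-throughput format: the Tox21 10K library was tested on C3RL4 RARE-luciferase cells for 6 hr at 37 C and 5% CO2, with luminescence measured after a 30 min room-temperature reagent step.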

[13] = qHTS assay to identify small molecule agonists of the estrogen related receptor signaling pathway with the pleiotropic PPARgamma coactivator (PGC) from Tox21 10K library (AID 1224842); also: nearly all actives have a fitted effect of over 15% in size
Method in brief: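 PGC/ERR reporter cells (NTP line) were seeded 2,000 per well, rested 6 h at 37 C/5% CO2, then pin-dosed with compounds in DMSO for 18 h at 37 C; luciferase read by One-Glo luminescence after 30 min at room temperature.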

CCN(CC)CCc1c[nH]c2ccccc12
Potency [1]: inactive
Potency [2]: inactive
Potency [3]: inactive
Potency [4]: inactive
Potency [5]: inactive
Potency [6]: inactive
Potency [7]: inactive
Potency [8]: inactive
Potency [9]: inactive

O=C(N[C@@H]1N=C(c2ccccc2F)c2cccc3c2N(CC3)C1=O)c1cc2ccccc2[nH]1
Potency [1]: inactive
Potency [2]: inactive
Potency [3]: inactive
Potency [5]: 9.77 µM (active)
Potency [6]: inactive
Potency [7]: inactive
Potency [10]: inactive
Potency [11]: 2.98 µM (active)
Potency [8]: inactive
Potency [9]: inactive

CC1(C)[C@H](/C=C2\CCSC2=O)[C@@H]1C(=O)OCc1coc(Cc2ccccc2)c1
Potency [1]: inactive
Potency [2]: inactive
Potency [3]: inactive
Potency [4]: inactive
Potency [5]: inactive
Potency [6]: inactive
Potency [7]: inactive
Potency [10]: inactive
Potency [8]: inactive

CC(C)[C@@H](Nc1ccc(C(F)(F)F)cc1Cl)C(=O)OC(C#N)c1cccc(Oc2ccccc2)c1 (some centres undefined)
Potency [1]: inactive
Potency [2]: inactive
Potency [3]: inactive
Potency [4]: inactive
Potency [5]: inactive
Potency [6]: inactive
Potency [7]: inactive
Potency [10]: inactive
Potency [11]: inactive
Potency [8]: inactive

COP(=O)(OC)Oc1ccc([N+](=O)[O-])cc1
Potency [1]: inactive
Potency [2]: inactive
Potency [3]: inactive
Potency [12]: inactive
Potency [5]: inactive
Potency [11]: inactive
Potency [13]: inactive
Potency [9]: inactive

CC#C[C@]1(O)CC[C@H]2[C@@H]3C[C@H](C)C4=CC(=O)CC[C@]4(C)[C@H]3CC[C@@]21C
Potency [1]: inactive
Potency [2]: inactive
Potency [3]: 13.3 µM (active)
Potency [5]: inactive
Potency [6]: inactive
Potency [7]: inactive
Potency [11]: inactive
Potency [8]: inactive
Potency [9]: inactive

O=P(Cl)(Cl)Cl
Potency [1]: inactive
Potency [2]: inactive
Potency [3]: inactive
Potency [4]: inactive
Potency [5]: inactive
Potency [6]: inactive
Potency [7]: inactive
Potency [10]: inactive
Potency [11]: inactive
Potency [9]: inactive

BrCC(Br)(Br)Br
Potency [1]: inactive
Potency [2]: inactive
Potency [3]: inactive
Potency [4]: inactive
Potency [6]: inactive
Potency [7]: inactive
Potency [11]: inactive
Potency [8]: inactive

ClC(Cl)C(Cl)(Cl)Cl
Potency [1]: inactive
Potency [2]: inactive
Potency [3]: inactive
Potency [4]: inactive
Potency [5]: inactive
Potency [6]: inactive
Potency [7]: inactive
Potency [8]: inactive
Potency [9]: inactive

CN(C)C(=S)SSC(=S)N(C)C
Potency [1]: 272 nM (active) and 692 nM (active) and 268 nM (active)
Potency [2]: 67.6 µM (active)
Potency [3]: 214 nM (active) and 306 nM (active)
Potency [4]: 339 nM (active) and 433 nM (active) and 473 nM (active)
Potency [5]: 2.21 µM (active) and 1.26 µM (active) and 1.55 µM (active)
Potency [6]: 339 nM (active) and 486 nM (active) and 531 nM (active)
Potency [7]: 269 nM (active) and 344 nM (active) and 422 nM (active)
Potency [10]: 191 nM (active) and 386 nM (active) and 473 nM (active)
Potency [11]: inactive
Potency [8]: 214 nM (active) and 243 nM (active) and 266 nM (active)

Oc1cccc(Cl)c1Cl
Potency [1]: 49.2 µM (active)
Potency [2]: inactive
Potency [3]: inactive
Potency [4]: inactive
Potency [6]: inactive
Potency [7]: inactive
Potency [10]: inactive
Potency [11]: inactive
Potency [8]: inactive
Potency [13]: inactive
Potency [9]: inactive

O=NN(CCO)CCO
Potency [1]: inactive
Potency [2]: inactive
Potency [3]: inactive
Potency [4]: inactive
Potency [6]: inactive
Potency [7]: inactive
Potency [8]: inactive
Potency [9]: inactive

O=C(Cl)c1ccccc1F
Potency [1]: inactive
Potency [2]: inactive
Potency [3]: inactive
Potency [4]: inactive
Potency [5]: inactive
Potency [6]: inactive
Potency [7]: inactive
Potency [10]: inactive
Potency [11]: inactive
Potency [8]: inactive
Potency [9]: inactive

Cc1ccc([N+](=O)[O-])[c]2c1[O][Hg]2
Potency [1]: 3.01 µM (active)
Potency [2]: 6.68 µM (active)
Potency [3]: 1.5 µM (active)
Potency [4]: 5.31 µM (active)
Potency [5]: 17.4 µM (active)
Potency [6]: 9.44 µM (active)
Potency [7]: 6.68 µM (active)
Potency [10]: 9.44 µM (active)
Potency [11]: inactive
Potency [8]: 5.96 µM (active)

CCOC(=O)CCN(SN(C)C(=O)Oc1cccc2c1OC(C)(C)C2)C(C)C
Potency [1]: inactive
Potency [2]: inactive
Potency [3]: 61.1 µM (active)
Potency [4]: inactive
Potency [5]: inactive
Potency [6]: inactive
Potency [7]: inactive
Potency [10]: inactive
Potency [11]: 27.3 µM (active)
Potency [13]: inactive
Potency [9]: inactive

c1csc(-c2ccc(-c3cccs3)s2)c1
Potency [1]: inactive
Potency [2]: inactive
Potency [3]: inactive
Potency [4]: inactive
Potency [5]: 2.52 µM (active)
Potency [6]: inactive
Potency [7]: inactive
Potency [11]: 13.7 µM (active)

Nc1ccccc1-c1ccccc1
Potency [1]: 21.7 µM (active)
Potency [2]: inactive
Potency [3]: inactive
Potency [12]: inactive
Potency [6]: inactive
Potency [7]: inactive
Potency [11]: inactive
Potency [8]: inactive
Potency [13]: inactive
Potency [9]: inactive

Clc1c(Cl)c(Cl)c(Cl)c(Cl)c1Cl
activity change, negative = cytotoxicity [1]: 0.339% [at 6.97 µM]
activity change, negative = cytotoxicity [2]: 0.805% [at 8.39 µM]
activity, negative = inhibition [3]: 2.67% [at 8.39 µM]
viability change, negative = cytotoxic [4]: 3.08% [at 8.39 µM]
activity change, negative = inhibition [5]: 2.81% [at 10.5 µM]
viability change, negative = cytotoxic [6]: -2.28% [at 8.39 µM]
activity change, negative = cytotoxicity [7]: 2.2% [at 8.39 µM]
activity, negative = inhibition [10]: 2.04% [at 8.39 µM]
activation [11]: -1% [at 8.39 µM]
viability change, negative = cytotoxic [8]: 8.1% [at 8.39 µM]
activation [9]: -17.5% [at 8.39 µM]

COC(=O)/C=C(\C)OP(=O)(OC)OC
Potency [1]: inactive
Potency [2]: inactive
Potency [3]: inactive
Potency [4]: inactive
Potency [5]: inactive
Potency [6]: inactive
Potency [7]: inactive
Potency [10]: inactive
Potency [11]: inactive
Potency [8]: inactive
Potency [9]: inactive

CN/C(=N\[N+](=O)[O-])NCc1cnc(Cl)s1
Potency [1]: inactive
Potency [2]: inactive
Potency [12]: inactive
Potency [4]: inactive
Potency [5]: inactive
Potency [6]: inactive
Potency [7]: inactive
Potency [10]: inactive
Potency [11]: inactive

S=C=NCCc1ccccc1
Potency [1]: inactive
Potency [2]: inactive
Potency [3]: inactive
Potency [5]: 40 µM (active)
Potency [11]: 9.71 µM (active)
Potency [8]: inactive
Potency [9]: inactive
